Inconclusive results are not listed. A call without a number means that no potency is given here. The source made the active and inactive calls. Calls come from the whole dose curve; as a rule, active = well fitted cell-killing curve with a large enough effect; inconclusive = small, poorly fitted or top-dose-only effect, or effect the other way; inactive = flat fitted curve, though single readings scatter.
system: Tov112D; experiment: Primary qHTS to identify gynecologic anti-cancer compounds using libraries of approved drugs and bioactive compounds (AID 1345084); conditions: Gynecologic cancer cell panel viability, ATPlite luminescence, 48 h; series mostly up to 57.5 µM; note: nearly all actives have a fitted effect of over 55% in size
Procedure, shortened: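 Cell viability after 48 h drug treatment, ATPlite luminescence readout; five doses.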

| SMILES | Potency | activity change, negative = cytotoxicity |
| --- | --- | --- |
| C=C(C(=O)O)[C@@H]1CC[C@@]2(C)CCC[C@@](C)(O)[C@@H]2C1 | inactive | – |
| Cc1ccc(C)c(S(=O)(=O)n2cnc3ccccc32)c1 | inactive | – |
| COc1ccccc1CN[C@H]1CCCN[C@H]1c1ccccc1 | inactive | – |
| C[C@@]12CC3(S(=O)(=O)O)OC(O1)[C@]1(COC(=O)c4ccccc4)[C@H]3C[C@]21O[C@@H]1O[C@H](CO)[C@@H](O)[C@H](O)[C@H]1O | inactive | – |
| CC(CCO)CCC1C2(C)CCCC(C)(C)C2CC[C@@]1(C)O (some centres not stated) | inactive | – |
| O=C(OC1C=C(CO)C2C(OC3OC(CO)C(O)C(O)C3O)OC=CC12O)c1ccc(O)cc1 (configuration not stated) | inactive | – |
| CC1(C)CC[C@]2(C(=O)O)CC[C@]3(C)C(=CCC4[C@@]5(C)C[C@@H](O)[C@H](O)[C@@](C)(CO)C5CC[C@]43C)C2C1 (some centres not stated) | inactive | – |
| CC1(C)C[C@@H]2[C@H](C1)[C@@]1(C)C[C@]13C(O)OC[C@]3(O)[C@H]2O (some centres not stated) | inactive | – |
| COc1c2cc(c(O)c1OC)CCCCC(O)CCc1ccc(O)c-2c1 (configuration not stated) | inactive | – |
| CC1(C)CC2C(O)C3=C(CC(C)(O)C2C1)C(=O)OC3 (configuration not stated) | inactive | – |
| OCC1=C[C@@H](O)[C@@H]2C=CO[C@@H](O[C@@H]3O[C@H](CO)[C@@H](O)[C@H](O)[C@H]3O)[C@H]12 | inactive | – |
| CC1=CCC[C@@H]2[C@@](C)(CCc3ccoc3)[C@H](C(=O)O)CC[C@@]12C | inactive | – |
| Cc1cc(-n2c(=O)[nH]c(=O)n(C)c2=O)ccc1Oc1ccc(SC(F)(F)F)cc1 | inactive | – |
| CC1(C)OC(=O)CC(O)C2(C)C1CC(=O)C1(C)C2C(O)CC2(C)C(c3ccoc3)OC(=O)C3OC321 (configuration not stated) | inactive | – |
| CC(=O)OC1C(O)/C(C)=C\C2C(OC(=O)c3ccccc3)C(C)CC2(OC(C)=O)C(OC(C)=O)C(C)/C=C/C(C)(C)C1OC(C)=O (configuration not stated) | inactive | – |
| COC(=O)C1=C[C@@H](O)[C@@H](O)[C@H](O[C@@H]2O[C@H](CO)[C@@H](O)[C@H](O)[C@H]2OC(=O)/C=C/c2ccccc2)C1 | inactive | – |

| SMILES | Potency | activity change, negative = cytotoxicity |
| --- | --- | --- |
| N#CN1CCC[C@@H](n2nc(-c3ccc(Oc4ccc(F)cc4F)cc3)c(C(N)=O)c2N)C1 | inactive | – |
| O=C(O)[C@H]1Cc2ccccc2CN1 | – | 19.2% [at 6.55 µM] (inactive) |
| C=C(C)C1Cc2c(ccc3c2OCC(c2ccc(O)cc2O)C3)O1 (configuration not stated) | inactive | – |
| C=C[C@H]1[C@H](O[C@@H]2O[C@H](CO)[C@@H](O)[C@H](O)[C@H]2O)OC=C(C(=O)OC)[C@H]1CC=O | inactive | – |
| NC[C@H]1CCC[C@@H](CNC(=O)[C@@H](Cc2c[nH]c3ccccc23)NC(=O)N2CCC3(C=Cc4ccccc43)CC2)C1 | inactive | – |
| CC1C2=CC(=O)OC2(O)CC2C1CCC1C(C)(C)CCC(O)C21C (configuration not stated) | inactive | – |
| COc1ccc(C2(O)c3ccccc3NC(=O)C2OC)cc1 (configuration not stated) | inactive | – |
| C/C(=C\CCC(C)CCO)C(=O)OC[C@H]1O[C@@H](O[C@@H]2OC=C(C(=O)O)[C@H]3CC[C@](C)(O)[C@@H]23)C(O)[C@@H](O)C1O (some centres not stated) | inactive | – |
| CC(C)C1(O)NC(=O)C(CC2(O)c3ccccc3N3C(=O)C(C)(C)NC32)n2c1nc1ccccc1c2=O (configuration not stated) | inactive | – |
| C=CC(C)(O)CC/C=C(\C)C(=O)O[C@@H]1[C@@H](O)[C@H](OC(C)(C=C)CC/C=C(\C)C(=O)O)O[C@H](CO)[C@H]1OC(=O)/C(C)=C/CCC(C)(O)C=C (some centres not stated) | inactive | – |
| CC1=C[C@H]2[C@@H](CC1=O)[C@H](C)C[C@H](O)[C@H]2C(C)C | inactive | – |
| CC(=C\C(C)O)/C=C(\C)C(=O)CC1CC(CC(N)=O)CC(=O)O1 (configuration not stated) | inactive | – |
| CC1(C)C[C@H](O)C[C@@]2(C)[C@H]1[C@H](O)C=C1COC(=O)[C@@]12O | inactive | – |
| CCNC(=O)C1CC(F)(c2ccc(CN3CCCC3)c(F)c2)C1 (configuration not stated) | inactive | – |
| O=C(O)CC(CCc1ccccc1)OC1OC(CO)C(O)C(O)C1O (configuration not stated) | inactive | – |
| CC1OC(O[C@H]2CC[C@@]3(C)C(CC[C@]4(C)C3CC=C3C5CC(C)(C)CC[C@]5(C(=O)OC5OC(CO)C(OC6OCC(OC7OCC(O)C(O)C7O)C(O)C6O)C(O)C5O)CC[C@]34C)C2(C)C)C(O)C(O)C1OC1OC(CO)C(O)C(OC2OC(CO)C(O)C(O)C2O)C1O (some centres not stated) | – | -3.05% [at 6.55 µM] (inactive) |
